# Test results from PubChem BioAssay (NCATS).
# Inconclusive results are not listed. A number with no mark means an inactive call. Activity calls are given as the source filed them. Calls come from the whole dose curve; as a rule, active = well fitted inhibition curve with a large enough effect; inconclusive = small, poorly fitted or top-dose-only effect; inactive = flat fitted curve, though single readings scatter.
# Test system: KB-3-1
# Assay: Cytotoxic Profiling of Annotated Libraries Using Quantitative High-Throughput Screening (AID 1296008); note: nearly all actives have a fitted effect of over 60% in size
# Settings: Five cell lines viability, CellTiter-Glo ATP luminescence, 48-72 h; max response: active compounds read low
# Outline: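 Compounds were pin-transferred onto cells and incubated 48 or 72 hr at 37 degree Celsius, 95% humidity. CellTiter-Glo was added, plates sat 10 min at room temperature, then ATP-coupled luminescence was imaged as the viability read-out.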
# % is set by controls: 0 for no effect and ±100 for the full control effect; potency is the fitted concentration of half-maximal effect.
SMILES,outcome,max response [%],Potency
COC(CCc1ccc(O)cc1)CC(=O)CCc1ccc(O)cc1 (stereo unspecified),inactive,–,–
COCCN(C(=O)c1cc(OC)c(OC)c(OC)c1)c1nc(-c2ccccc2)cs1,–,5.9,–
CC(C)c1ccc(NC(=O)Cn2cnc3c2c(=O)n(C)c(=O)n3C)cc1,–,2.05,–
CN(C)C(=O)Nc1cc(-c2ccccc2)ccc1N(C)C,–,-8.42,–
CCCCCc1ccc(/C=C/C(=O)Nc2cc(Cl)ccc2C(=O)O)cc1,–,-3.71,–
O=C(Nc1ccc(Cl)cc1)c1ccccc1NCc1ccncc1,–,-12.3,–
NCCOc1cc(C(=O)Nc2cc(OCCN)c3ccccc3n2)nc(C(=O)Nc2cc(OCCN)c3ccccc3n2)c1,–,–,16.4 µM (active)
C=C1/C(=C/C=C2\CCC[C@]3(C)[C@@H]([C@H](C)/C=C/[C@H](O)C4CC4)CC[C@@H]23)C[C@@H](O)C[C@@H]1O,–,7.77,–
CC(=O)N[C@H]1[C@H](O[C@H]2CC[C@@]3(C)C(CC[C@]4(C)C3CC=C3C5CC(C)(C)CC[C@]5(C(=O)O)C(O)C[C@]34C)C2(C)C)O[C@H](CO[C@@H]2O[C@H](C)[C@H](O)[C@H](O)[C@H]2O[C@@H]2OC[C@@H](O)[C@H](O)[C@H]2O)[C@@H](O)[C@@H]1O (stereo partly specified),–,3.32,–
Nc1nc2c(ncn2C2OC3COP(=O)(O)OC3C2O)c(=O)[nH]1 (stereo unspecified),–,9.92,–
COc1ccc(-c2c(C)nn3c(NCCN4CCOCC4)cc(C)nc23)cc1OC,inactive,–,–
